This is part of a sample that, as a whole, favours compounds with a hit. Of some 79,000 tested, about 15% had one in any assay. Active and inactive are the calls of the source. No stated cut-off is given here; in the data, active means growth inhibition above about 70%; inactive means the rest.
What was measured:
[1] = NCI Yeast Anticancer Drug Screen. Data for the rad50 strain (AID 155);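 further: 0% = growth of vehicle-only cultures of the same strain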; settings: S. cerevisiae rad50 strain growth inhibition; at 50.0 µM; hits give high values
In short: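 Inhibition values express reduced yeast growth in compound-treated cultures relative to vehicle-treated controls.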

[2] = NCI Yeast Anticancer Drug Screen. Data for the mec2-1 strain (AID 157); settings: S. cerevisiae mec2-1 strain, at 50.0 µM, hits give high values
In short: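 Compounds were applied to mec2-1 yeast cells. Their growth was then compared with that of vehicle-treated cultures to give growth inhibition.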

[3] = NCI Yeast Anticancer Drug Screen. Data for the sgs1 mgt1 strain (AID 161);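 further: 0% = growth of cultures given vehicle only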; settings: S. cerevisiae sgs1 mgt1 strain, at 50.0 µM, hits give high values
In short: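 Percent growth inhibition was derived by comparing compound-exposed mutant yeast with vehicle-exposed cultures. The strain carries alterations in DNA damage repair.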

[4] = NCI Yeast Anticancer Drug Screen. Data for the cln2 rad14 strain (AID 165);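 further: 0% = growth equal to vehicle treated cultures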; settings: S. cerevisiae cln2 rad14 strain, at 50.0 µM, hits give high values
In short: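 Strain: cln2 rad14 yeast, altered in cell cycle control and DNA damage repair. Read-out: growth inhibition vs vehicle.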

[5] = NCI Yeast Anticancer Drug Screen. Data for the bub3 strain (AID 167); settings: S. cerevisiae bub3 mutant strain, at 50.0 µM, hits give high values
In short: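 Steps: expose the mutant yeast strain to compound; grow alongside vehicle-treated cultures; measure growth; express inhibition against the vehicle cultures.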

[6] = NCI Yeast Anticancer Drug Screen. Data for the mlh1 rad18 strain (AID 175); settings: S. cerevisiae mlh1 rad18 strain growth inhibition; at 50.0 µM; hits give high values
In short: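 A repair-deficient yeast strain is exposed to test compound, and growth is scored relative to vehicle-treated controls.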

Measured: growth inhibition

CCCc1c(C)[nH]c2ccccc12
inactive: [1] 15.1% | [2] -33.3% | [3] 5.7% | [4] 24.8% | [5] -16.9% | [6] 9%

Nc1cccc(CC(NC(=O)c2ccccc2)C(=O)O)c1 (centres undefined)
inactive: [1] -16.4% | [2] 2.1% | [3] 12.1% | [4] -4.3% | [5] 28.6% | [6] -22.7%

N#CC(C#N)=CNC(=S)Nc1ccc(S(=O)(=O)Nc2nccs2)cc1
inactive: [1] -24.7% | [2] -35.8% | [3] -13.4% | [4] 4.85% | [5] -3.05% | [6] -3.65%

O=C1NCCCC1O (centres undefined)
inactive: [1] 0.5% | [2] -16.5% | [3] 8% | [4] 5.35% | [5] -6.1% | [6] -2.9%

N/N=C(\N)SCCCCCCS/C(N)=N/N
inactive: [1] -10.8% | [2] 2.15% | [3] 24% | [4] 41.5% | [5] 39.9% | [6] -5.2%

COC(=O)C(Cc1nc2ccccc2[nH]c1=O)C(=O)C(=O)Nc1ccc([N+](=O)[O-])cc1[N+](=O)[O-] (centres undefined)
inactive: [1] 7.25% | [2] 22.7% | [3] 4.45% | [4] 0.2% | [5] 18.1% | [6] 13.1%

CC(CS(=O)(=O)Cc1ccccc1)C(N)=O (centres undefined)
inactive: [1] -4.8% | [2] 38.1% | [3] 14.3% | [4] 30.1% | [5] -9.95% | [6] -17.1%

COc1cc(/C=C(\C#N)C(N)=O)cc(Br)c1O
inactive: [1] -13.5% | [2] -24% | [3] 15.9% | [4] 8.65% | [5] 7.45% | [6] -7.35%

CCOC(=O)CCC1(C)OCC(O)CO1 (centres undefined) (tested in a mixture with another compound)
inactive: [1] -11.1% | [2] -5.25% | [3] -5.6% | [4] -2.85% | [5] -16.6% | [6] -25.8%

Cc1cc2c(cc1C)NC1=C(N2)OC(c2cccc(O)c2)C1=O (centres undefined)
inactive: [1] 1.9% | [2] -16.9% | [3] 1.55% | [4] 4.4% | [5] -31.4% | [6] 11.8%

Clc1ccc2c(c1)nnn2OC1CCCC1
inactive: [1] 10.4% | [2] -3.7% | [3] -11.1% | [4] -24.9% | [5] -10.8% | [6] -6.8%

NC(=O)Cc1c[nH]c2ccc(Br)cc12
inactive: [1] -24.1% | [2] -53.8% | [3] -8.4% | [4] 11.4% | [5] -20.7% | [6] -13.2%

Cn1c(=O)c2ncn(CC(O)COc3ccccc3)c2n(C)c1=O (centres undefined)
inactive: [1] 2.15% | [2] 3.1% | [3] 11.8% | [4] -2.8% | [5] 25.9% | [6] 16.3%

COc1ccc2[nH]c3c(c(=O)c2c1)CCCC3
inactive: [1] -1.15% | [2] -12.9% | [3] 2.85% | [4] -6.2% | [5] 5.8% | [6] -12.7%

C[n+]1ccccc1CCC(=O)Nc1ccccc1
inactive: [1] -0.65% | [2] 14.9% | [3] 2.05% | [4] 0.05% | [5] 0.7% | [6] -17.9%

NC(=O)NCCSC1CCCCC1O (centres undefined)
inactive: [1] -23.1% | [2] -35% | [3] -28.4% | [4] 3.1% | [5] -64.5% | [6] 6.45%

CC(C)OC(=O)C(=O)Nc1cccc(Cl)c1
inactive: [1] -3.45% | [2] -14.1% | [3] -29.5% | [4] -65.8% | [5] -15.3% | [6] -2.5%

COC(=O)c1cc([N+](=O)[O-])c(Sc2ncnc3nc[nH]c23)c([N+](=O)[O-])c1
inactive: [1] 53% | [2] 25.6% | [3] 24.4% | [5] 26.9% | [6] 34.8%
active: [4] 80%

O=S(=O)(NCC(Cl)CCl)c1ccccc1 (centres undefined)
inactive: [1] 0.7% | [2] -2.8% | [3] -12.7% | [4] 3.85% | [5] 3.55% | [6] 5%
